Reference: PubChem BioAssay (NCATS)
“And” between values parts separate entries of the source, which are not always exact repeats. Equal entries are not always repeated. Records with an inconclusive call do not appear. Entries that show only a call come without a potency. More than one record can exist for a structure, and the calls need not agree. The source made the active and inactive calls. The call rests on the fitted dose curve; in most records, active means well fitted inhibition curve with a large enough effect; inconclusive means small, poorly fitted or top-dose-only effect; inactive means flat fitted curve, though single readings scatter.

test system: NIH3T3; assay: Cytotoxic Profiling of Annotated Libraries Using Quantitative High-Throughput Screening (AID 1296008); conditions: Five cell lines viability, CellTiter-Glo ATP luminescence, 48-72 h; max response: active compounds read low; further: potency means the concentration at half of the fitted maximal effect
Method in brief: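 Cells exposed to compounds for 48 or 72 hr at 37 degrees Celsius. Viability read as ATP-coupled luminescence with CellTiter-Glo after 10 min at room temperature.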
Further: nearly all actives have a fitted effect of over 60% in size.

Structure (SMILES) | outcome | max response | Potency
C[C@H](Cn1cnc2c(N)ncnc21)OCP(=O)(O)O | inactive | – | –
N[C@@H](Cc1cc(I)c(Oc2cc(I)c(O)c(I)c2)c(I)c1)C(=O)O | inactive | -14.5% (inactive) | –
COc1ccccc1N1CCN(CCN(C(=O)C2CCCCC2)c2ccccn2)CC1 | inactive | -13.5% (inactive) | –
CNC[C@H](O)c1ccc(O)c(O)c1 | inactive | – | –
Nc1ncn([C@H]2C[C@H](O)[C@@H](CO)O2)c(=O)n1 | – | -24.2% (inactive) | –
Cc1cc(=O)oc2cc(O)ccc12 | – | -7.66% (inactive) and -0.637% (inactive) | –
Nc1ccc(S(N)(=O)=O)cc1 | inactive | -7.64% (inactive) | –
C[C@@H](N)C1CCC(C(=O)Nc2ccncc2)CC1 (some centres not stated) | – | -5.63% (inactive) | –
CCCCc1ccc2nc(NC(=O)OC)[nH]c2c1 | – | – | 16.6 nM (active)
COc1cc(OC)c(C(=O)CCCN2CCCC2)c(OC)c1 | inactive | -4.19% (inactive) | –
Cc1nc(Nc2ncc(C(=O)Nc3c(C)cccc3Cl)s2)cc(N2CCN(CCO)CC2)n1 | – | -106% (inactive) | 59.6 nM (active) and 73.1 nM (active)
CN1CCC(=C2c3ccccc3CCc3sccc32)CC1 | inactive | 2.3% (inactive) | –
CCN(CC)CCOc1ccc(Cc2ccccc2)cc1 | – | -6.6% (inactive) | –
CCOC(=O)c1c(C)n(C)c2ccc(O)cc12 | inactive | -5.37% (inactive) | –
Cc1cc(=O)c2c(O)c3c(O)cc(=O)c4c3c3c(cc(O)c1c23)C(C)(C)C=4O | – | -0.918% (inactive) | –
Nc1ccn([C@@H]2O[C@H](CO)[C@@H](O)C2O)c(=O)n1 (some centres not stated) | inactive | – | –
O=C(O)c1cccnc1Nc1cccc(C(F)(F)F)c1 | inactive | -31.9% (inactive) | –
CCC(C)(Oc1ccc(C2(c3ccc(OC(C)(CC)C(=O)O)cc3)CCCCC2)cc1)C(=O)O (configuration not stated) | inactive | -0.924% (inactive) | –
CC1Cc2ccccc2N1NC(=O)c1ccc(Cl)c(S(N)(=O)=O)c1 (configuration not stated) | – | 3.24% (inactive) and 4.11% (inactive) | –

Structure (SMILES) | outcome | max response | Potency
CCOc1cc(CC(=O)N[C@@H](CC(C)C)c2ccccc2N2CCCCC2)ccc1C(=O)O | – | 4.08% (inactive) | –
Cc1ccc(C(=O)c2cc(O)c(O)c([N+](=O)[O-])c2)cc1 | – | 1.41% (inactive) | –
Cc1nccn1CC1CCc2c(c3ccccc3n2C)C1=O (configuration not stated) | – | -4.36% (inactive) and -4.32% (inactive) and -0.458% (inactive) | –
CC(S)C(=O)NCC(=O)O (configuration not stated) | – | 0.885% (inactive) and -1.07% (inactive) | –
COCCCOc1ccnc(CS(=O)c2nc3ccccc3[nH]2)c1C (configuration not stated) | inactive | -12.1% (inactive) and 2.17% (inactive) | –
CC(C)c1ccc2oc3nc(N)c(C(=O)O)cc3c(=O)c2c1 | – | -24.8% (inactive) and -20.9% (inactive) | –
COc1cc2c(cc1OC)C1CC(=O)C(CC(C)C)CN1CC2 (configuration not stated) | inactive | – | –
CNC[C@@H](O)[C@@H](O)[C@H](O)[C@H](O)CO | inactive | – | –
Cc1ccc(Nc2nccc(N(C)c3ccc4c(C)n(C)nc4c3)n2)cc1S(N)(=O)=O | – | – | 7.43 µM (active) and 7.31 µM (active)
O=C(NCCO[N+](=O)[O-])c1cccnc1 | inactive | – | –
CC1(C)NC(=O)N(c2ccc([N+](=O)[O-])c(C(F)(F)F)c2)C1=O | – | -6.23% (inactive) and -0.388% (inactive) | –
Clc1ccc2c(N3CCN(CCCN4CCN(c5ccnc6cc(Cl)ccc56)CC4)CC3)ccnc2c1 | – | -5.21% (inactive) | –
Oc1ccc(OCc2ccccc2)cc1 | inactive | – | –
Cc1ccc(NC(=O)c2ccc(CN3CCN(C)CC3)cc2)cc1Nc1nccc(-c2cccnc2)n1 | inactive | -15.2% (inactive) | –
NC(=O)Cc1cccc(C(=O)c2ccccc2)c1N | – | 1.53% (inactive) and -19% (inactive) | –
c1cnc2cc3c(cc2n1)C1CNCC3C1 | inactive | 4.61% (inactive) | –
c1ccc2[nH]c(-c3cscn3)nc2c1 | – | 2.11% (inactive) and -9.05% (inactive) | –
OC(CN1CCN(c2cccc(Cl)c2)CC1)C(c1ccccc1)c1ccccc1 (configuration not stated) | inactive | -14.3% (inactive) | –
Nc1nc(OCc2ccccc2)c2[nH]cnc2n1 | inactive | – | –

test system: HACAT; assay: qHTS assay to identify novel small-molecules to repurpose for Merkel cell carcinoma treatment (AID 1296009); conditions: MCC and control cell lines, CellTiter-Glo viability, 72 h; at 44.8 µM (top of the series) unless noted
Method in brief: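 CellTiter-Glo luminescence after 72 hr compound exposure at 37 degree celsius gave cell viability. Libraries NPC and MIPE were run as 8- and 11-point dose responses; RLUs normalized to DMSO (negative) and no-cell (cytotoxicity) controls.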

Structure (SMILES) | outcome
C[C@H](Cn1cnc2c(N)ncnc21)OCP(=O)(O)O | inactive
N[C@@H](Cc1cc(I)c(Oc2cc(I)c(O)c(I)c2)c(I)c1)C(=O)O | inactive
Nc1ncn([C@H]2C[C@H](O)[C@@H](CO)O2)c(=O)n1 | inactive
Nc1ccc(S(N)(=O)=O)cc1 | inactive
C[C@@H](N)C1CCC(C(=O)Nc2ccncc2)CC1 (some centres not stated) | inactive
CCCCc1ccc2nc(NC(=O)OC)[nH]c2c1 | inactive
CN1CCC(=C2c3ccccc3CCc3sccc32)CC1 | inactive
CCN(CC)CCOc1ccc(Cc2ccccc2)cc1 | inactive
CCOC(=O)c1c(C)n(C)c2ccc(O)cc12 | inactive
Cc1cc(=O)c2c(O)c3c(O)cc(=O)c4c3c3c(cc(O)c1c23)C(C)(C)C=4O | inactive
Nc1ccn([C@@H]2O[C@H](CO)[C@@H](O)C2O)c(=O)n1 (some centres not stated) | inactive
O=C(O)c1cccnc1Nc1cccc(C(F)(F)F)c1 | inactive
CCC(C)(Oc1ccc(C2(c3ccc(OC(C)(CC)C(=O)O)cc3)CCCCC2)cc1)C(=O)O (configuration not stated) | inactive
CC1Cc2ccccc2N1NC(=O)c1ccc(Cl)c(S(N)(=O)=O)c1 (configuration not stated) | inactive
CCOc1cc(CC(=O)N[C@@H](CC(C)C)c2ccccc2N2CCCCC2)ccc1C(=O)O | inactive
Cc1ccc(C(=O)c2cc(O)c(O)c([N+](=O)[O-])c2)cc1 | inactive

Structure (SMILES) | outcome
Cc1nccn1CC1CCc2c(c3ccccc3n2C)C1=O (configuration not stated) | inactive
CC(S)C(=O)NCC(=O)O (configuration not stated) | inactive
COCCCOc1ccnc(CS(=O)c2nc3ccccc3[nH]2)c1C (configuration not stated) | inactive; activator
CC(C)c1ccc2oc3nc(N)c(C(=O)O)cc3c(=O)c2c1 | inactive
COc1cc2c(cc1OC)C1CC(=O)C(CC(C)C)CN1CC2 (configuration not stated) | inactive
CNC[C@@H](O)[C@@H](O)[C@H](O)[C@H](O)CO | inactive
Cc1ccc(Nc2nccc(N(C)c3ccc4c(C)n(C)nc4c3)n2)cc1S(N)(=O)=O | inactive
O=C(NCCO[N+](=O)[O-])c1cccnc1 | inactive
CC1(C)NC(=O)N(c2ccc([N+](=O)[O-])c(C(F)(F)F)c2)C1=O | inactive
Clc1ccc2c(N3CCN(CCCN4CCN(c5ccnc6cc(Cl)ccc56)CC4)CC3)ccnc2c1 | inactive [at 17.4 µM]
Cc1ccc(NC(=O)c2ccc(CN3CCN(C)CC3)cc2)cc1Nc1nccc(-c2cccnc2)n1 | inactive
NC(=O)Cc1cccc(C(=O)c2ccccc2)c1N | inactive
c1cnc2cc3c(cc2n1)C1CNCC3C1 | inactive
c1ccc2[nH]c(-c3cscn3)nc2c1 | inactive
Nc1nc(OCc2ccccc2)c2[nH]cnc2n1 | inactive
